MsrA act = activators of bovine methionine sulfoxide reductase A. AID 602163. actives 0.3% (n = 360,000). activation, % at 10.6 µM. purified bovine MsrA, absorbance read-out; in the data active means activation above about 7.5%;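 further: 0% = vehicle and 100% = reference activator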
MsrA inh = bovine MsrA inhibition | purified bovine MsrA, absorbance read-out | inhibition, % at 15.5 µM | actives 0.75% (n = 360,000) | AID 651718;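 further: 0% = vehicle wells with enzyme and 100% = reference inhibitor wells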
rCAG binder = r(CAG) repeat RNA binding; TO-PRO-1 dye displacement fluorescence; inhibition, % at 3 µM; actives 1.3% (n = 370,000); AID 651821;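 active means inhibition above the plate cutoff, the mean of all test compounds on that plate plus 3 SD, cut at about 35% in these data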;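 further: 0% = DMSO alone and 100% = 100 µM mitoxantrone as full dye displacement; higher means more dye released from RNA so lower well fluorescence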
NadD inh = NadD (S. aureus) enzyme inhibition | purified NadD enzyme, colorimetric absorbance read-out | inhibition, % at 20 µM | actives 0.78% (n = 360,000) | AID 602399; in the data active means inhibition above about 26%
MsrA conf = confirmation of bovine MsrA inhibitors. shares compounds with MsrA inh. purified bovine MsrA, absorbance read-out. inhibition, % at 15.5 µM. actives 41% (n = 2,300);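 further: coupled to thioredoxin reductase with NADPH and selenocystamine and DMSO as substrate; 0% = vehicle only and 100% = full effect of reference inhibitor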
Active calls of the source: *. A selection: hits, their analogues and other compounds. The true share with any hit is near 2.7%. Unless noted, no stated cut-off is given here; in the data, active means inhibition above about 4.5%; inactive means the rest.

`COc1ccc2[nH]c(C(=O)O)c(NS(=O)(=O)c3ccc(OC)c(OC)c3)c2c1` gave MsrA act -3.8, MsrA inh 1.1, rCAG binder 21.8 and NadD inh -7.8.
CCN(CC)S(=O)(=O)c1ccc(O)c(NS(=O)(=O)c2ccccc2F)c1 was read as MsrA act 2.6, MsrA inh 0.2, rCAG binder 4.5 and NadD inh -0.3.
Cc1cc(=O)[nH]c(N/N=C/c2ccc(F)cc2)n1 was read as MsrA act 2.0, MsrA inh 2.3, rCAG binder -0.2 and NadD inh -6.6.
Screening COc1ccc(/C=C/C(=O)O/N=C(\N)c2ccccn2)cc1OC returned MsrA act -1.9, MsrA inh 4.8*, rCAG binder 1.5, NadD inh -0.4 and MsrA conf 3.5.
For COc1ccc2nc(-n3c(C)ccc3C)sc2c1 the results were MsrA act -2.3, MsrA inh -0.2, rCAG binder -0.4 and NadD inh 4.9.
For COc1ccccc1C1=CC(=O)C[C@H](c2ccc3c(c2)OCO3)C1 the results were MsrA act -1.0, MsrA inh 6.3*, rCAG binder -7.2, NadD inh -1.4 and MsrA conf 1.2.
Screening CCCc1cc(=O)[nH]c(N/N=C/C=C\c2ccccc2)n1 returned MsrA act -4.7, MsrA inh 6.7*, rCAG binder 9.9, NadD inh -4.7 and MsrA conf 5.5*.
`COc1ccccc1OC(=O)c1cc(Cl)nc2ccccc12` gave MsrA act -4.0, MsrA inh 0.3, rCAG binder -1.3 and NadD inh 1.5.
Screening O=C(Nc1ccc(C(=O)O)cc1)/C(=C\c1ccco1)NC(=O)c1ccc(Br)cc1 returned MsrA act -4.9, MsrA inh 5.1*, rCAG binder 17.2, NadD inh -5.3 and MsrA conf 3.0.
Screening COc1ccccc1C1CN=NC12CCCc1ccccc1C2=O (centres undefined) returned MsrA act -0.1, MsrA inh -0.6, rCAG binder -3.2 and NadD inh -4.6.
For COc1ccc(N=Cc2c(C)[nH][nH]c2=O)cc1 the results were MsrA act -4.6, MsrA inh 5.4*, rCAG binder 5.4, NadD inh 0.1 and MsrA conf 2.7.
Oc1oc(-c2ccccc2)nc1C=NCc1ccncc1 was read as MsrA act -1.3, MsrA inh 5.9*, rCAG binder 4.0, NadD inh 4.8 and MsrA conf 4.5.
`O=C(CNc1cccc2ccccc12)N/N=C/c1ccc(C(=O)O)cc1` gave MsrA act -5.0, MsrA inh 0.9, rCAG binder 22.9 and NadD inh 1.5.
Screening CCNc1nc(NCC)nc(N/N=C/c2ccc(N(C)C)cc2)n1 returned MsrA act -3.6, MsrA inh 6.5*, rCAG binder -1.1, NadD inh -0.5 and MsrA conf 4.9*.
CCN(CCC#N)c1ccc(/C=N/Nc2nc(C)cc(=O)[nH]2)c(C)c1 was read as MsrA act -7.2, MsrA inh 6.0*, rCAG binder 2.1, NadD inh -2.8 and MsrA conf 4.7*.
For COc1cccc(/C=C/C(=O)c2cccc([N+](=O)[O-])c2)c1OC the results were MsrA act -10.9, MsrA inh 1.1, rCAG binder 2.4 and NadD inh -10.8.
Screening C#Cc1cccc(Nc2nc(NCc3ccccc3OC)nc3ccsc23)c1 returned MsrA act -1.8, MsrA inh 17.7*, rCAG binder 8.7, NadD inh 11.5 and MsrA conf 11.1*.
Screening CCCCn1nnnc1SCC(=O)c1cc(Cl)ccc1OC returned MsrA act -2.4, MsrA inh 0.1, rCAG binder 1.0 and NadD inh -0.5.
For O=C1N=C(N2CCN(c3ccccc3)CC2)S/C1=C/c1ccco1 the results were MsrA act -13.3, MsrA inh 1.5, rCAG binder 1.7 and NadD inh 2.3.
Screening CC(=O)NCc1ccc(S(=O)(=O)N/N=C/c2ccc(N(C)C)cc2)cc1 returned MsrA act -3.9, MsrA inh 5.6*, rCAG binder 2.6, NadD inh 0.0 and MsrA conf 3.4.
`Cc1ccc(C)c(S(=O)(=O)N/N=C/c2ccc(N(C)C)cc2)c1` gave MsrA act -1.0, MsrA inh 5.4*, rCAG binder 6.8, NadD inh 0.4 and MsrA conf 1.9.
For O=C1c2cccc(Cl)c2C(=O)c2c1cccc2N1CCCC1 the results were MsrA act -4.0, MsrA inh 9.4*, rCAG binder 3.2, NadD inh 0.2 and MsrA conf 0.7.
Screening C/C(=N\NC(=O)c1ccncc1)c1ccc(N2CCOCC2)cc1 returned MsrA act -11.3, MsrA inh 2.7, rCAG binder 3.2 and NadD inh -5.0.
`Cc1ccccc1COc1ccc(-c2nn[nH]n2)cc1` gave MsrA act -2.6, MsrA inh -0.1, rCAG binder 11.2 and NadD inh -2.2.
For CCN(CC)c1ccc(-c2nc3cnccc3n2C)cc1 the results were MsrA act -6.2, MsrA inh 5.4*, rCAG binder -7.0, NadD inh -6.8 and MsrA conf 3.2.
`COc1cc(C2C3=C(CCCC3=O)Nc3[nH]n(-c4ccccc4)c(=O)c32)cc(OC)c1OC` (centres undefined) gave MsrA act -3.3, MsrA inh 1.6, rCAG binder 5.1 and NadD inh -23.1.
Cc1ccc(-c2cc(C(=O)O)c3ccccc3n2)s1 was read as MsrA act -1.9, MsrA inh 5.4*, rCAG binder 5.3, NadD inh -5.9 and MsrA conf 2.8.
Screening COc1ccc(CCN2C(=O)C(O)=C(C(=O)c3ccco3)C2c2cccs2)cc1OC (centres undefined) returned MsrA act -12.1, MsrA inh 4.7*, rCAG binder 6.2, NadD inh 8.8 and MsrA conf 1.8.
O=C1C=C(c2ccc(O)cc2)C[C@@H](c2ccc3c(c2)OCO3)C1 was read as MsrA act -7.8, MsrA inh 6.8*, rCAG binder -1.4, NadD inh -4.0 and MsrA conf 2.0.
`CCCc1nnc(SCC(=O)N2CCCC2)n1Cc1ccco1` gave MsrA act -4.0, MsrA inh 0.0, rCAG binder 1.9 and NadD inh -3.8.
Oc1ccc(/C=N/Nc2ncnc3nc[nH]c23)cc1 was read as MsrA act -6.5, MsrA inh 6.9*, rCAG binder 0.5, NadD inh -8.3 and MsrA conf 5.6*.
CNc1ncnc(Sc2nc(N)nc3nc[nH]c23)c1[N+](=O)[O-] was read as MsrA act -9.7, MsrA inh 5.3*, rCAG binder 0.5, NadD inh 2.1 and MsrA conf 5.5*.
Screening COc1ccc(NC(=O)C2=CC(c3ccco3)=NS(=O)(=O)N2C)cc1 returned MsrA act -0.7, MsrA inh 3.1, rCAG binder 3.2 and NadD inh -3.8.
Screening CCc1csc(CNC(=O)C2CCC(=O)N(Cc3cccc(F)c3)C2)n1 (centres undefined) returned MsrA act -0.4, MsrA inh 0.7, rCAG binder -2.4 and NadD inh -1.5.
